Laboratory results taken from PubChem BioAssay AID1159580 (chemical genetic matrix, 2015).
About 2,000 (36%) of roughly 5,500 compounds were called active. Another 18% or so got no clear call; they are omitted. No stated cut-off is given here; in the data, active means normalized growth mostly below about 0.91 (no sharp cut-off); inconclusive means no clear call, values can overlap the other calls; inactive means mostly above about 0.92. The list shows a part of the results.

Assay: chemical genetic growth profiling, strain panel (AID 1159580);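 further: tested at 20 µM; growth read once vehicle control cultures reached saturation at 30 °C; 1 = growth at the plate median or of vehicle wells; lower values mean less growth of the strain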
Conditions: S. cerevisiae deletion strains, growth OD
[1] = locus YAR019C, strain CDC15, hits give low values
[2] = locus YBL105C, strain PKC1, hits give low values
[3] = locus YBR135W, strain CKS1, hits give low values
[4] = locus YBR136W, strain MEC1, hits give low values
[5] = locus YBR160W, strain CDC28, hits give low values
[6] = locus YDL017W, strain CDC7, hits give low values
[7] = locus YDL028C, strain MPS1, hits give low values
[8] = locus YDL101C, strain DUN1, hits give low values
[9] = locus YDL108W, strain KIN28, hits give low values
[10] = locus YDL132W, strain cdc53, hits give low values
[11] = locus YDL214C, strain PRR2, hits give low values
[12] = locus YDR052C, strain DBF4, hits give low values
[13] = locus YDR054C, strain cdc34, hits give low values
[14] = locus YDR226W, strain ADK1, hits give low values
[15] = locus YDR477W, strain SNF1, hits give low values
[16] = locus YER123W, strain YCK3, hits give low values
[17] = locus YER133W, strain GLC7, hits give low values
[18] = locus YFL009W, strain cdc4, hits give low values
[19] = locus YFL029C, strain CAK1, hits give low values
[20] = locus YFR003C, strain YPI1, hits give low values
[21] = locus YFR019W, strain FAB1, hits give low values
[22] = locus YFR028C, strain CDC14, hits give low values
[23] = locus YGR040W, strain KSS1, hits give low values
[24] = locus YGR052W, strain FMP48, hits give low values
[25] = locus YGR092W, strain DBF2, hits give low values
[26] = locus YHR030C, strain SLT2, hits give low values
[27] = locus YHR079C, strain IRE1, hits give low values
[28] = locus YHR082C, strain KSP1, hits give low values
[29] = locus YHR205W, strain SCH9, hits give low values
[30] = locus YIL147C, strain SLN1, hits give low values
[31] = locus YJL095W, strain BCK1, hits give low values
[32] = locus YJL157C, strain FAR1, hits give low values
[33] = locus YJR016C, strain ILV3, hits give low values
[34] = locus YJR066W, strain TOR1 (second series), hits give low values
[35] = locus YJR066W, strain TOR1, hits give low values
[36] = locus YKL048C, strain ELM1, hits give low values
[37] = locus YKL067W, strain YNK1, hits give low values
[38] = locus YKL101W, strain HSL1, hits give low values
[39] = locus YKL193C, strain SDS22, hits give low values
[40] = locus YKL203C, strain TOR2, hits give low values
[41] = locus YLR113W, strain HOG1, hits give low values
[42] = locus YLR403W, strain SFP1, hits give low values
[43] = locus YML070W, strain DAK1, hits give low values
[44] = locus YMR001C, strain CDC5, hits give low values
[45] = locus YMR205C, strain PFK2 (second series), hits give low values
[46] = locus YMR277W, strain FCP1, hits give low values
[47] = locus YNL006W, strain LST8, hits give low values
[48] = locus YNL020C, strain ARK1, hits give low values
[49] = locus YNL161W, strain CBK1, hits give low values
[50] = locus YNL183C, strain NPR1, hits give low values
[51] = locus YNL207W, strain RIO2, hits give low values
[52] = locus YNL222W, strain SSU72, hits give low values
[53] = locus YOL078W, strain AVO1, hits give low values
[54] = locus YOL136C, strain PFK27, hits give low values
[55] = locus YOR061W, strain CKA2, hits give low values
[56] = locus YOR119C, strain RIO1, hits give low values
[57] = locus YOR231W, strain MKK1, hits give low values
[58] = locus YOR329C, strain SCD5, hits give low values
[59] = locus YPL031C, strain PHO85, hits give low values
[60] = locus YPL153C, strain RAD53, hits give low values
[61] = locus YPL204W, strain HRR25, hits give low values
[62] = locus YPL209C, strain IPL1, hits give low values
[63] = locus YPL256C, strain CLN2, hits give low values
[64] = locus YPR025C, strain CCL1, hits give low values
[65] = locus YPR106W, strain ISR1, hits give low values
[66] = locus YPR111W, strain DBF20, hits give low values
[67] = strain NNK1, hits give low values
[68] = strain TSCII, hits give low values

Measured: normalized growth

CC(C)(Oc1ccc(C2CC2(Cl)Cl)cc1)C(=O)O (stereo not given)
inactive: locus YAL021C, strain ccr4, hits give low values 1 | locus YAL026C, strain drs2, hits give low values 1 | locus YAL030W, strain snc1, hits give low values 1 | locus YAL040C, strain CLN3, hits give low values 0.988 | locus YBL061C, strain skt5, hits give low values 0.997 | locus YBR009C, strain hhf1, hits give low values 0.995 | locus YBR023C, strain chs3, hits give low values 0.992 | locus YBR171W, strain sec66, hits give low values 0.996 | locus YBR231C, strain swc5, hits give low values 0.997 | locus YBR279W, strain paf1, hits give low values 1.02 | locus YCL011C, strain gbp2, hits give low values 1.01 | locus YCL016C, strain dcc1, hits give low values 0.992 | locus YCL061C, strain MRC1 (second series), hits give low values 0.988 | locus YCL061C, strain MRC1, hits give low values 0.99 | locus YCL069W, strain vba3, hits give low values 1.01 | locus YCR088W, strain abp1, hits give low values 0.997 | locus YDL005C, strain med2, hits give low values 0.998 | locus YDL040C, strain nat1, hits give low values 1 | locus YDR001C, strain nth1, hits give low values 1.01 | locus YDR069C, strain doa4, hits give low values 1 | locus YDR137W, strain rgp1, hits give low values 0.964 | locus YDR159W, strain sac3, hits give low values 0.997 | locus YDR195W, strain ref2 0.989 | locus YDR297W, strain sur2, hits give low values 0.998 | locus YDR334W, strain swr1, hits give low values 1 | locus YDR335W, strain msn5, hits give low values 1 | locus YDR392W, strain spt3, hits give low values 0.944 | locus YEL003W, strain gim4, hits give low values 1.02 | locus YEL037C, strain rad23, hits give low values 1.01 | locus YEL061C, strain CIN8 (second series), hits give low values 1.01 | locus YER002W, strain NOP16, hits give low values 0.962 | locus YER015W, strain faa2, hits give low values 0.994 | locus YER016W, strain bim1, hits give low values 1 | locus YER111C, strain swi4, hits give low values 0.998 | locus YER155C, strain BEM2 (second series), hits give low values 1 | locus YFR010W, strain ubp6, hits give low values 0.99 | locus YGL167C, strain pmr1, hits give low values 0.998 | locus YGL173C, strain kem1, hits give low values 1 | locus YGL227W, strain vid30, hits give low values 1 | locus YGL240W, strain doc1, hits give low values 1 | locus YGL253W, strain hxk2, hits give low values 1.01 | locus YHR013C, strain ard1, hits give low values 0.973 | locus YHR027C, strain rpn1, hits give low values 0.995 | locus YHR142W, strain chs7, hits give low values 1 | locus YJL092W, strain hpr5, hits give low values 1.01 | locus YJL095W, strain BCK1 (second series), hits give low values 0.997 | locus YJL115W, strain asf1, hits give low values 0.999 | locus YJL129C, strain trk1, hits give low values 0.987 | locus YJL154C, strain vps35, hits give low values 1.01 | locus YJL164C, strain tpk1, hits give low values 1 | locus YJL166W, strain qcr8, hits give low values 0.985 | locus YJL187C, strain SWE1, hits give low values 0.992 | locus YKL160W, strain elf1, hits give low values 0.978 | locus YKR026C, strain gcn3, hits give low values 0.997 | locus YKR091W, strain srl3, hits give low values 1 | locus YLL001W, strain dnm1, hits give low values 0.968 | locus YLL026W, hits give low values 1 | locus YLL041C, strain sdh2, hits give low values 1.01 | locus YLR027C, strain aat2, hits give low values 0.998 | locus YLR221C, strain rsa3, hits give low values 0.994 | locus YLR258W, strain gsy2, hits give low values 1 | locus YLR262C, strain YPT6 (second series), hits give low values 0.981 | locus YLR320W, strain mms22, hits give low values 0.976 | locus YLR342W, strain FKS1, hits give low values 1 | locus YLR357W, strain rsc2, hits give low values 1.01 | locus YLR370C, strain arc18, hits give low values 1 | locus YLR384C, strain iki3, hits give low values 1 | locus YML120C, strain ndi1, hits give low values 0.985 | locus YMR058W, strain fet3, hits give low values 1 | locus YMR125W, strain sto1, hits give low values 0.996 | locus YMR129W, hits give low values 0.996 | locus YMR205C, strain PFK2, hits give low values 0.973 | locus YMR231W, strain pep5, hits give low values 1 | locus YNL071W, strain lat1, hits give low values 0.998 | locus YNL153C, strain GIM3, hits give low values 1.01 | locus YNL175C, strain NOP13, hits give low values 0.98 | locus YNL197C, strain WHI3, hits give low values 1.08 | locus YNL209W, strain ssb2, hits give low values 1 | locus YNL224C, strain SQS1, hits give low values 0.99 | locus YNL248C, strain rpa49, hits give low values 1 | locus YNL322C, strain KRE1 (second series), hits give low values 0.984 | locus YNR049C, strain mso1, hits give low values 1 | locus YOR001W, strain rrp6, hits give low values 1.02 | locus YOR070C, strain gyp1, hits give low values 0.998 | locus YOR080W, strain dia2, hits give low values 0.988 | locus YOR083W, strain WHI5 (second series), hits give low values 1.01 | locus YOR083W, strain WHI5, hits give low values 0.977 | locus YOR106W, strain vam3, hits give low values 0.972 | locus YOR265W, strain rbl2, hits give low values 1 | locus YOR270C, strain vph1, hits give low values 0.99 | locus YOR290C, strain snf2, hits give low values 1.01 | locus YPL051W, strain arl3, hits give low values 0.994 | locus YPL078C, strain atp4, hits give low values 0.993 | locus YPL106C, strain sse1, hits give low values 0.951 | locus YPL240C, strain hsp82, hits give low values 1.01 | locus YPL241C, strain CIN2, hits give low values 0.984

O=[N+]([O-])c1ccc(Sc2ssc(=S)c2-c2ccccc2)nc1
active: [11] 0.521 | [15] 0.651 | [16] 0.338 | [17] 0.512 | [21] 0.546 | [23] 0.673 | [24] 0.449 | [26] 0.159 | [27] 0.247 | [28] 0.471 | [31] 0.175 | [32] 0.485 | [34] 0.312 | [35] 0.327 | [37] 0.61 | [40] 0.674 | [41] 0.362 | locus YLR133W, strain CKI1, hits give low values 0.626 | [43] 0.371 | [45] 0.722 | [48] 0.624 | [50] 0.256 | locus YNL307C, strain MCK1 (second series), hits give low values 0.633 | [54] 0.376 | [55] 0.664 | [57] 0.229 | [59] 0.57 | [60] 0.537 | [61] 0.422 | [63] 0.3
inactive: [1] 0.922 | [2] 0.946 | [3] 0.943 | [4] 0.952 | [5] 0.947 | [6] 0.954 | [7] 0.953 | [8] 0.961 | [9] 0.953 | [10] 0.956 | [12] 0.968 | [13] 0.918 | [14] 1.01 | [18] 0.948 | [19] 0.922 | [20] 0.958 | [22] 0.97 | [25] 0.617 | [29] 0.782 | [30] 0.956 | locus YJL128C, strain PBS2, hits give low values 1.05 | [33] 0.951 | [36] 0.843 | [38] 0.791 | [39] 0.933 | [42] 0.703 | [44] 0.932 | [46] 0.961 | [47] 0.942 | [49] 0.929 | [51] 0.944 | [52] 0.934 | [53] 0.928 | [56] 0.728 | [58] 0.945 | [62] 0.945 | [64] 0.944 | [65] 0.999 | [66] 0.994 | [67] 0.956 | [68] 0.917

O=C(NNc1ccc(I)cc1)c1cc(Cl)cc(Cl)c1
inactive: [1] 0.949 | [2] 0.965 | [3] 0.953 | [4] 0.953 | [5] 0.948 | [6] 0.961 | [7] 0.94 | [8] 0.987 | [9] 0.943 | [10] 0.95 | [11] 0.88 | [12] 0.952 | [13] 0.955 | [14] 0.929 | [15] 0.731 | [16] 0.651 | [17] 0.909 | [18] 0.938 | [19] 0.956 | [20] 0.967 | [22] 0.931 | [23] 0.809 | [24] 0.832 | [25] 0.78 | [27] 0.918 | [28] 0.848 | [29] 0.746 | [30] 0.955 | [31] 0.695 | [32] 0.94 | [33] 0.971 | [34] 0.865 | [35] 0.771 | [36] 0.889 | [37] 0.906 | [38] 0.842 | [39] 0.96 | [40] 0.926 | [42] 0.842 | [43] 0.849 | [44] 0.953 | [45] 0.904 | [46] 0.931 | [47] 0.972 | [48] 0.901 | [49] 0.97 | [50] 0.889 | [51] 0.963 | [52] 0.946 | [53] 0.955 | [54] 0.864 | [55] 0.715 | [56] 0.79 | [57] 0.884 | [58] 0.976 | [59] 0.81 | [60] 0.84 | [61] 0.832 | [62] 0.956 | [64] 0.959 | [65] 0.957 | [66] 0.929 | [67] 0.97 | [68] 0.946
active: [21] 0.767 | [26] 0.536 | [41] 0.498 | [63] 0.749
